Test results: PubChem BioAssay AID1851 (National Center for Advancing Translational Sciences (NCATS), 2009)
About 2,600 (16%) of roughly 16,000 compounds were called active. Another 20% or so got no clear call; they are omitted. Calls come from the whole dose curve; as a rule, active = well fitted curve in the direction sought with a large enough effect; inconclusive = small, poorly fitted or top-dose-only effect, or effect the other way; inactive = no such curve, though single readings can be large or run the other way. These entries were drawn from the full list.

Target: Cytochrome P450 2D6 (Homo sapiens) (UniProt P10635)
Assay: Cytochrome panel assay with activity outcomes
Details: recombinant CYP, pro-luciferin dealkylation, luminescence, p450-cyp2d6; series mostly up to 57.1 µM; activity, negative = inhibition: at the top concentration
% is set by controls: 0 for no effect and ±100 for the full control effect.

Sequence of Cytochrome P450 2D6 (Homo sapiens) (P10635 whole entry, looked up): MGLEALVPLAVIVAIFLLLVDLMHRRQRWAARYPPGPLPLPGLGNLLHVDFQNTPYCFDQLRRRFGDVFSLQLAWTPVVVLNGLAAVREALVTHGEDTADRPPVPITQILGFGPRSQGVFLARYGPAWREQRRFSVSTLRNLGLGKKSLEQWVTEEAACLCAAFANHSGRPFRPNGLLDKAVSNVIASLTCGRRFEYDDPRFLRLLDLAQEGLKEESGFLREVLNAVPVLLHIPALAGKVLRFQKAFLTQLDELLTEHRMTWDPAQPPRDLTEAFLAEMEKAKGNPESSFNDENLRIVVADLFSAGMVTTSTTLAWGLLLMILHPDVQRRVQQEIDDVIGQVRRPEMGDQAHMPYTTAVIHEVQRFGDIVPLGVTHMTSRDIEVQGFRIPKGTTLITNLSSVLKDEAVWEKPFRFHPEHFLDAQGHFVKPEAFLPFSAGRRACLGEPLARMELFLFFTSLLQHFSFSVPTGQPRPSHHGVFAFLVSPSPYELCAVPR

Structure (SMILES)	activity, negative = inhibition	AC50
Cc1ccc(S(=O)(=O)N[C@H](C(=O)N2CCC(C(=O)NCC(=O)O)CC2)C(C)C)cc1	5.93% (inactive)	
N#CC(CC(=O)O)=C(c1ccccc1)c1ccccc1	9.93% [at 11.4 µM] (inactive)	
CCS(=O)(=O)N1CCC(C(=O)NCc2ccco2)CC1	0.127% (inactive)	
CCn1c(COc2ccc(C)cc2)nnc1SCc1ccc(C#N)cc1	-22.7% (inactive)	
COc1cc(C2C(C#N)=C(N)N(c3sc4c(c3C#N)CCCC4)C3=C2C(=O)CC(C)(C)C3)cc(OC)c1OC (stereo unspecified)	9.61% (inactive)	
O=C(O)CC/C=C\CC[C@H]1[C@@H](N2CCCCC2)[C@@H](O)C[C@@H]1OCc1ccc(-c2ccccc2)cc1	10.6% (inactive)	
O=C(O)[C@H](/C=C\c1ccccc1)c1ccccc1	-18.1% [at 11.4 µM] (inactive)	
CC(=O)N1CC2(CC2)CC1c1ccccc1 (stereo unspecified)	0.5% (inactive)	
CCCCCCCCCn1cc(C(C)=O)c(=O)[nH]c1=O	6.59% (inactive)	
O=C(Nc1nccs1)C1Cc2ccccc2CN1S(=O)(=O)c1ccc(F)cc1 (stereo unspecified)		12.6 µM (active)
CO[C@@H]1COC(=O)[C@H](COCc2ccccc2)NC(=O)C/C=C\[C@@H](C)[C@H](OC)COC(=O)[C@@H](C)NC(=O)C/C=C\[C@H]1C	0.0549% [at 11.4 µM] (inactive)	
C=CCn1c(-c2cccn(Cc3ccccc3)c2=O)n[nH]c1=S	4.47% (inactive)	
O=C(O)[C@@H](O)[C@@H](O)[C@H](O)[C@H](O)CO	0.284% [at 11.4 µM] (inactive)	
CCc1c(O)nc(SCC(=O)NC(C)(C)C)n(-c2ccccc2)c1=O	-8.15% (inactive)	
COc1ccc(-c2nc3cnc(OC)nc3n(C)c2=O)cc1	-0.979% (inactive)	
O=c1cnc2cnc(Oc3ccccc3)nc2n1Cc1ccc(F)cc1	-20.8% (inactive)	
Cc1ccc(CSC(N)=Nc2ccccc2)cc1C		0.794 µM (active)
CC1(C)SC(=S)N(NC(=O)Nc2ccccc2)C1N(O)C(=O)Nc1ccccc1 (stereo unspecified)		25.1 µM (active)
CCC(NC(=O)c1ccccc1NC(=O)c1ccco1)C(=O)NC1CCCCC1 (stereo unspecified)	2.82% (inactive)	
COC(=O)[C@@]1(Cc2ccc(F)cc2)[C@H]2c3cc(C(=O)N4CCCC4)n(CCCNc4ncc(C(F)(F)F)cc4Cl)c3C[C@H]2CN1C(=O)c1ccccc1	3.6% (inactive)	
COc1ccc2ccccc2c1/C=C\C(=O)c1ccccc1	7.33% [at 11.4 µM] (inactive)	
CCOC(=O)c1[nH]c2cc(OC)c(OC)cc2c1NC(=O)c1nonc1C	-3.37% (inactive)	
NC(N)=Nc1nc(CCN2C(=O)c3ccccc3C2=O)cs1		15.8 µM (active)

Structure (SMILES)	activity, negative = inhibition	AC50
COc1ccc(C(=O)N2CCC3(CCN(Cc4cc(C(F)(F)F)cc(C(F)(F)F)c4)CC3)CC2)cc1	5.59% (inactive)	
O=C(c1cc(Br)ccc1O)c1cc(Br)ccc1O	-11.4% [at 11.4 µM] (inactive)	
C/C(=C\c1ccco1)C1C(C#N)=C(N)Oc2n[nH]c(-c3ccccc3)c21 (stereo unspecified)		31.6 µM (active)
Cc1cccc(C(=O)NN(C)c2nc(-c3ccccc3)nnc2C(F)(F)F)c1	-4.32% (inactive)	
c1ccc(-n2ncc3c(NCCCN4CCOCC4)ncnc32)cc1	-10.2% (inactive)	
O=C(CCNC(=O)Cn1cnc2ccccc2c1=O)NCC1COc2ccccc2O1 (stereo unspecified)	16.6% (inactive)	
Cc1cc2c(cc1C)-c1nnc(-c3ccc4ccccc4n3)n1C(C)(C)C2	15.6% (inactive)	
O=C(O)c1ccc(SSc2ccc(C(=O)O)cn2)nc1	-10.6% [at 11.4 µM] (inactive)	
CCC1CC2CC(NC(C)=O)C1C2 (stereo unspecified)	-23.4% (inactive)	
COc1ccc2c(c1)-c1c(sn(-c3ccc(OC)c(OC)c3)c1=S)C(C)(C)N2	21.3% (inactive)	
O=S(=O)(c1cccc2nsnc12)N1CCCC1	-16.8% (inactive)	
O=C(CS(=O)c1cccc(C(F)(F)F)c1)Nc1ccccc1Cl (stereo unspecified)	-4.85% (inactive)	
O=C(Nc1ccc(Cl)cc1)NC1CCCCC1	-2.71% (inactive)	
COC(=O)c1cccc(NC(=O)CCCOc2ccccc2)c1		10 µM (active)
Cc1ccc(S(=O)(=O)O[C@@H]2[C@H]([C@@H]3COC(C)(C)O3)O[C@H]3OC(C)(C)O[C@@H]32)cc1	5.58% [at 11.4 µM] (inactive)	
CN1CCN(c2ncc3ncc(=O)n(C[C@H]4CCCO4)c3n2)CC1	3.47% (inactive)	
O=C(Cn1cnc2ccccc21)NC(c1ccccc1)c1ccccc1		7.08 µM (active)
CCOC(=O)C1CCCN(C(=O)C2CCN(S(=O)(=O)N3CCC4(CC3)OCCO4)CC2)C1 (stereo unspecified)	22.9% (inactive)	
O=C(c1ccco1)N1CCC[C@@]2(CCN(C(c3ccccc3)c3ccccc3)C2)C1		3.16 µM (active)
N#[N+]c1ccc(Nc2ccccc2)cc1	7.95% [at 11.4 µM] (inactive)	
CN(C)c1ccc(-c2cncnc2N(C)Cc2ccco2)cc1		12.6 µM (active)
O=C(c1ccc(-c2nnc(Nc3ccccc3)c3ccccc23)cc1)N1C[C@H]2C[C@H](C1)c1cccc(=O)n1C2	-7.8% (inactive)	
O=C1[C@H]2[C@H]3[C@H](O)[C@H](O)C/C(=N/OCc4ccccc4)[C@@H]3CC[C@@H]2C(=O)N1C[C@@H]1CCCO1	10% [at 11.4 µM] (inactive)	

Structure (SMILES)	activity, negative = inhibition	AC50
CC(=O)NNC(=O)CCC(=O)Nc1ccccc1	-4.27% (inactive)	
Cc1cc2c(cc1C)NC1=C(N2)O[C@H](c2c[nH]c3ccc(COc4ccccc4)cc23)C1=O	-9.09% [at 11.4 µM] (inactive)	
Cc1ccc(-c2noc(CN3CCN(C(c4ccccc4)c4ccccc4)CC3)n2)cc1	22.1% (inactive)	
c1ccc(-c2nccc(-c3ccc(-n4cnc5ccccc54)cc3)n2)nc1	-20.9% (inactive)	
O=C(NC(C(=O)c1ccccc1)n1cnccc1=O)c1ccccc1 (stereo unspecified)	-12.4% (inactive)	
N#CCCn1c(=O)cnc2cnc(OCc3ccccc3)nc21	-3.27% (inactive)	
COc1ccc(NC(=O)N2CCC3(CC2)CCN(C(=O)c2cccn2C)CC3)cc1	-19.6% (inactive)	
Cc1nn(Cc2c(F)c(F)c(F)c(F)c2F)c(C)c1NC(=O)c1c(-c2ccccc2)nn(-c2ccccc2)c1C	3.5% (inactive)	
COc1cc(N=C(N)N=C(N)N)c2ncccc2c1	-2.16% [at 11.4 µM] (inactive)	
CSc1nc(N)nc(SCC(=O)Nc2ccc(Cl)cc2)c1C#N		2.24 µM (active)
CCOC(=O)C(Sc1ncnc2c1sc1nc(N3CCOCC3)c3c(c12)CCCC3)c1ccccc1 (stereo unspecified)	-2.46% (inactive)	
CCCCC1CC(/C(C)=N/NC(N)=O)OC1=O (stereo unspecified)	3.14% (inactive)	
Cc1ccc(C(=O)Nc2cccc(-c3cnc4ccccc4n3)c2)cc1	17.8% (inactive)	
CCOC(=O)c1sc(=N)n(-c2ccc(OC)cc2)c1C	-6.61% (inactive)	
O=C1C2=C(Nc3cc([N+](=O)[O-])ccc3N2)O[C@@H]1c1c[nH]c2ccc(COc3ccccc3)cc12	5.7% [at 11.4 µM] (inactive)	
COc1cccc(Nc2ncc3nc(-c4ccccc4)c(=O)n(C)c3n2)c1		inactive
O=C(c1ccncc1)N1CCC2(CCCN(Cc3ccncc3)C2)CC1		6.31 µM (active)
O=C(Oc1ccccc1)N1CCC2(CC1)CN(c1ccncc1)C2	5.3% (inactive)	
COc1cc(OC)nc(NC(C)=O)n1	2.26% (inactive)	
O=C(COc1ccc2ccccc2c1Br)NNC(=O)Nc1ccccc1	30.8% (inactive)	
CCC[C@@H]1C[C@@]1(CCC)C(NC(=O)c1ccco1)c1ccc(Cl)cc1 (stereo partly specified)		3.98 µM (active)
Fc1ccc(Cn2c(SCc3ccc(F)c(C(F)(F)F)c3)nnc2C(F)(F)F)cc1		15.8 µM (active)
CCC1C(=O)N=C(SCC(=O)Nc2ccc(C(=O)OC)cc2)NC1=O (stereo unspecified)	22.4% (inactive)	

Structure (SMILES)	activity, negative = inhibition	AC50
CCNC(=O)NC1(C(=O)Nc2ccc3c(c2)OCCO3)CCCCC1	6.31% (inactive)	
CCc1nnc(NC(=O)c2c(C)nn(-c3ccccc3)c2Cl)s1	-17.9% (inactive)	
O=C(N/N=C/c1ccco1)/C(=C/c1cccc([N+](=O)[O-])c1)NC(=O)c1ccccc1	-15.4% (inactive)	
CCC[C@@H]1O[C@@H]2C[C@@H]3[C@H]4CCC5=CC(=O)C=C[C@@]5(C)[C@H]4[C@H](O)C[C@@]3(C)[C@@]2(C(=O)CO)O1	4.49% [at 25.6 µM] (inactive)	
O=C(Nc1ccc(-n2nncc2-c2ccco2)cc1)c1ccc(F)cc1		1.12 µM (active)
CCOC(=O)c1[nH]c2cc3c(cc2c1NC(=O)CN1CCC2(CC1)OCCO2)OCO3	3.18% (inactive)	
O=C(O)c1cccc(SSc2cccc(C(=O)O)c2)c1	-12% [at 11.4 µM] (inactive)	
O=C(N/N=C1/C[C@@H](O)[C@@H](O)[C@@H]2[C@H]3C(=O)N(c4ccc(F)cc4F)C(=O)[C@@H]3CC[C@H]12)OCc1ccccc1	-17.3% [at 11.4 µM] (inactive)	
CN(C)/C=N/c1ncc(C(=O)c2ccc3ccccc3c2)s1	-19.7% (inactive)	
Cc1ccc(C)c(CN2C(=O)C3CCCN3c3ccc(C#N)cc32)c1 (stereo unspecified)	-24.5% (inactive)	
OC[C@@H]1O[C@@H](N2CCN([C@@H]3O[C@@H](CO)[C@@H](O)[C@H](O)[C@H]3O)CC2)[C@@H](O)[C@H](O)[C@H]1O	-3.98% [at 11.4 µM] (inactive)	
Nc1nc(N)nc(CC(=O)O)n1	-1.79% [at 11.4 µM] (inactive)	
O=C(O)c1ccccc1Nc1cccc(OCc2ccc3ccccc3n2)c1		7.94 µM (active)
CCCCN=c1sc(C(=O)OC)cc(=O)n1CCCC	-10.8% (inactive)	
CC(C)=NOCc1ccc(-c2cc(-c3ccccc3)no2)cc1	1.27% [at 11.4 µM] (inactive)	
NNS(=O)(=O)c1cc(C(=O)O)cc(C(=O)O)c1	5.99% [at 11.4 µM] (inactive)	
CO[C@H]1COC(=O)C/C=C\[C@H](C)[C@@H](NS(=O)(=O)c2ccc(C)cc2)COC(=O)C/C=C\[C@@H]1C	3.82% [at 11.4 µM] (inactive)	
COc1ccc(Oc2nc(C)cc(C)c2S(=O)(=O)c2ccc(C)cc2)cc1	-5.88% (inactive)	
COc1ccc(Nc2ncnc3sc(-c4ccccc4)cc23)cc1		28.2 µM (active)
CC(=O)Nc1cccc(C(=O)OCc2ccc(C(=O)Oc3ccc(Cl)cc3)cc2)c1	-14% (inactive)	
CCOC(=O)N1CCN(S(=O)(=O)c2ccc(C(=O)Nc3ccc(F)cc3F)cc2)CC1	-9.02% (inactive)	
CO[C@@H]1COC(=O)C/C=C\[C@@H](C)[C@H](OC)COC(=O)[C@H](COCc2ccccc2)NC(=O)C/C=C\[C@H]1C	-2.59% [at 11.4 µM] (inactive)	
